ASK1 inh: inhibitors of human ASK1 kinase. AlphaScreen MKK6 phosphorylation by ASK1, luminescence. inhibition, % at 7.44 µM. hit rate 0.99% among 22,000. Q99683. AID 1159602; in the data active = inhibition above about 35%;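 also: 0% = median of compound wells and 100% = no enzyme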
ULK1 primary: human ULK1 kinase inhibition, primary screen; AID 1259251; O75385; AlphaScreen Atg13 phosphorylation by ULK1, luminescence; inhibition, % at 5.96 µM; hit rate 1.9% among 30,000; in the data active = inhibition above about 43%;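 also: 0% = median of compound wells and 100% = no enzyme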
Target sequence (O75385 whole entry, looked up): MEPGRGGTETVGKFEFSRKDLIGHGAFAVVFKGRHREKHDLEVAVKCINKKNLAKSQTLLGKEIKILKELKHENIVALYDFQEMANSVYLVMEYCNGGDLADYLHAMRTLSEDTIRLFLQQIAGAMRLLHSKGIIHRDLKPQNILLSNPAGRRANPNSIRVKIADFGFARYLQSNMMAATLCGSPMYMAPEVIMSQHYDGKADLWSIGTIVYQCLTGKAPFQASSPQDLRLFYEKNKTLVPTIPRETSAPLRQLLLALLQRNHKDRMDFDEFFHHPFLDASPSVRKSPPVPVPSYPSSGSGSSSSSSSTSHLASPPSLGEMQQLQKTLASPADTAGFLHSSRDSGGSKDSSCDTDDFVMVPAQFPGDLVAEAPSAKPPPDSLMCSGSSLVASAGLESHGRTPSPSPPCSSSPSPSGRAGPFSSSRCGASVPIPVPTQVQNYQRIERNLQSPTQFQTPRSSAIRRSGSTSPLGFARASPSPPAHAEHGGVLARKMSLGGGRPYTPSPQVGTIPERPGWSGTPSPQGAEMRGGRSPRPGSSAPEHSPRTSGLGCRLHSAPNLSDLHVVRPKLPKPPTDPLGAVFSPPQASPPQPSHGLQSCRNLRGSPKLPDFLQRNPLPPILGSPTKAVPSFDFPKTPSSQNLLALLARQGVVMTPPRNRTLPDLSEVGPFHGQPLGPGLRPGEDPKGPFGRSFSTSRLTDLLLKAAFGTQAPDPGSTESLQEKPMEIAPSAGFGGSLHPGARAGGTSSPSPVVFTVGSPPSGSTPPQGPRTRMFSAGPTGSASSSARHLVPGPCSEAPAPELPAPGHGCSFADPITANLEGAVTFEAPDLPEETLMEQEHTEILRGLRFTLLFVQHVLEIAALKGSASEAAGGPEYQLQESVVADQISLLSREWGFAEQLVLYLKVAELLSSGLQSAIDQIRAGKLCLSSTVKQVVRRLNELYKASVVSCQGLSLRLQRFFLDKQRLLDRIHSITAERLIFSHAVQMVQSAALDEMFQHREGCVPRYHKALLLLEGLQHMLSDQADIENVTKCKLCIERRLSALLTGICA
TruHits interf: AlphaScreen optical interference dose response, ASK1 counter-screen; shares compounds with ASK1 inh; AlphaScreen TruHits beads, signal interference counterscreen; IC50, µM; hit rate 20% among 220; AID 1159604;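 active = IC50 of 10 µM or lower in the counterscreen; inactive = IC50 above 10 µM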;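 also: loss of AlphaScreen light from TruHits beads alone with no ASK1 enzyme present; potency of signal reduction so a low IC50 flags an assay artifact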
* = called active by the depositor; i = inactive; . = not tested or not shown; ! = a repeat was not active. Hits are enriched below; roughly 2.5% of the tested compounds scored in any of these assays.

SMILES	ASK1 inh	ULK1 primary	TruHits interf
CN(C)CCNC(=O)c1ccc2c(c1)CC(c1nc3ccc(-c4cn[nH]c4)cc3s1)CO2 (stereo not drawn)	-5	16	.
Cc1noc(C)c1-c1nc(Nc2ccccc2)c2ncn(C3CCCCC3)c2n1	-6	8	.
FC(F)(F)c1ccc(CNc2nccn3c(-c4cnn(Cc5ccccc5)c4)cnc23)cc1	17	-5	.
CN(C)CCOc1cc(-c2cn[nH]c2)c(F)cc1NC(=O)[C@H](N)Cc1ccc(Cl)cc1	-3	-13	.
OCc1cnn(-c2ccnc(Nc3ccc(N4CCOCC4)cc3)c2)c1	-3	-9	.
Oc1ccc(CCNc2cc(NCc3cccnc3)ncn2)cc1	-23	1	.
CC(C)n1c(-c2ccc(C(N)=O)cc2)nc2c(Nc3ccc(Oc4ccccc4)cc3)ncnc21	37*	-29	>20
Cc1noc(C)c1-c1nc(Nc2ccccc2)c2ncn(C(C)C)c2n1	8	9	.
COc1ccc(CCNC(=O)c2csc(NCCCN3CCCC3=O)n2)cc1	8	-2	.
N#Cc1ccccc1Nc1cc(NC(=O)Cc2ccc(F)cc2)ncc1C(F)(F)F	14	-3	.
Cn1nccc1Nc1cc(C(=O)NCc2cccc(C(F)(F)F)c2)c2ccccc2n1	-4	-12	.
Cc1nc(C)n(-c2ccc(Nc3nccc(-c4cc(F)cc(-c5ncco5)c4)n3)cc2)n1	38*	13	>19
CNC(=O)c1cncnc1Nc1cc(NC(=O)Cc2ccc(OC)cc2)ncc1C(F)(F)F	26	15	.
COc1cc(N2CCN(C)CC2)ccc1Nc1cc(Nc2ccccc2-c2ncccn2)c(C(F)(F)F)cn1	38*	53*	i
COC(=O)c1cccc(-c2cnc(NC3CCC(O)CC3)c3nccn23)c1 (stereo not drawn)	-10	3	.
CCNc1nc(Nc2ccc(N3CCOCC3)cc2)c2ncn(C(C)C)c2n1	8	34	.
Nc1cccc(-c2ccc(C(=O)NCc3cccc(C(F)(F)F)c3)s2)c1	-2	3	.
Cc1cc(Nc2ccc(N3CCOCC3)cc2)nc(Nc2cccc(N(C)C)c2)n1	41*	-5	>20
CC(=O)Nc1ccc(NC(=O)c2cccc(N3CCOCC3)c2)cc1	-24	6	.
OC1CCC(Nc2nc(Nc3ccccc3)c3ncn(-c4ccsc4)c3n2)CC1 (stereo not drawn)	9	23	.
Cc1cnc(Nc2cnccn2)nc1NCCCN1CCCC1=O	-20	-5	.
COc1ccc(CCNc2nc(Nc3cnccn3)nc3c2ncn3C(C)C)cc1	-10	1	.
Cc1ncn(-c2ccc(Nc3nccc(-c4cc(F)cc(-c5cn[nH]c5C)c4)n3)cc2)n1	48*	6	>19
COc1cc(-c2cn[nH]c2)cc2c(=O)[nH]c(C3COc4ccc(C)cc4C3)nc12 (stereo not drawn)	40*	5	>19
COc1cc(N2CCOCC2)ccc1Nc1cc(Nc2ccccc2-c2ncccn2)c(C(F)(F)F)cn1	7	9	.
SMILES	ASK1 inh	ULK1 primary	TruHits interf
c1ccc(-n2cnc3c(NCc4cccnc4)nc(Nc4ccc(N5CCOCC5)cc4)nc32)cc1	39*	-1	i
COc1ccc2c(c1)CC(C(=O)Nc1ccc(-c3cn[nH]c3)cc1OCCN(Cc1ccccc1)Cc1ccccc1)CO2 (stereo not drawn)	41*	12	>19
O=C(Nc1ccc(N2CCOCC2)cc1)c1cccc(-n2cc(C(=O)Nc3ccccc3)cn2)c1	4	-4	.
Cc1nc(C)n(-c2ccc(Nc3nccc(-c4cccc(-n5nccn5)c4)n3)cc2)n1	39*	-15	>19
Cn1cc(-c2ccc3cnc(Nc4ccc(-n5cnc(C(C)(C)C)n5)cc4)nc3c2)cn1	-3	10	.
CC(=O)Nc1ccc(-c2cc(NC(=O)C(O)c3ccc(Cl)cc3)cc3[nH]ncc23)cc1 (stereo not drawn)	-9	-35	.
COc1cc2nc(Nc3cccc(N(C)C)c3)nc(NCc3ccccc3)c2cc1OC	33	-3	.
OC1CCN(c2cc(-c3cccc(C(F)(F)F)c3)nc(-c3ccncc3)n2)CC1	.	-23	.
O=C(O)c1cc(O)ccc1O	.	4	.
CN(C)c1cccc(Nc2nccc(NCCOc3ccccc3)n2)c1	43*	-3	i
Cc1nn(C)c(C)c1-c1ccc(C(=O)NCCO)s1	-3	-1	.
COc1cc(Nc2nc(NC3CCN(Cc4ccccc4)CC3)c3[nH]cnc3n2)cc(OC)c1OC	18	6	.
Cn1ccc2cc(-c3cc(Nc4ccc(N5CCOCC5)cc4)nc(N)n3)ccc21	46*	26	>20
c1ccc(CN2CCC(Nc3nc(Nc4ccc(N5CCOCC5)cc4)nc4c3ncn4-c3ccsc3)CC2)cc1	43*	11	9.3*
CC(=O)Nc1ccc(Nc2ncnc3c2nc(-c2ccccc2)n3C(C)C)cc1	-7	-20	.
C=CCSC(=O)NC(C)(C)c1ccncc1	.	2	.
c1ccc(CN2CCC(Nc3nc(Nc4ccc(N5CCOCC5)cc4)nc4nc[nH]c34)CC2)cc1	36*	18	>20
CCCNc1nc(Cl)nc2c1ncn2-c1ccccc1	5	11	.
O=C(Nc1ccc2cn[nH]c2c1)c1ccc(SCC(O)c2ccc(Br)cc2)cc1 (stereo not drawn)	5	-37	.
CC(C)N(CCNC(=O)c1csc(Nc2cccnc2)n1)C(C)C	-7	11	.
COc1cc(Nc2ccnc(Nc3cccc(N(C)C)c3)n2)cc(OC)c1OC	39*	19	6.9*
c1ccc(Nc2nc(Nc3ccc(N4CCOCC4)cc3)c3[nH]cnc3n2)nc1	8	7	.
CCN(CC)c1nc(Nc2ccc(N3CCOCC3)cc2)nc(Nc2ccc(-n3ccnc3)cc2)n1	41*	-24	6*
Cn1cc(-c2ccc3cnc(Nc4ccc(-c5ccc(N6CCOCC6)nc5)cc4)nc3c2Cl)cn1	38*	43*	>19
c1cncc(CNc2nc(Nc3ccc(N4CCOCC4)cc3)nc3c2ncn3C2CCCCC2)c1	36*	11	>20
SMILES	ASK1 inh	ULK1 primary	TruHits interf
COc1ccc(CCNc2nc(Nc3ccc(N4CCOCC4)cc3)nc3c2ncn3Cc2ccc(C(F)(F)F)cc2)cc1	72*	-19	9.5*
COc1ccc(CCNC(=O)C2CCN(c3ccc(NCCN4CCOCC4)nn3)CC2)cc1	16	-7	.
Cn1c(Nc2cc(C(=O)NCCN3CCOCC3)ccn2)nc2ccccc21	-3	4	.
CN(C)CCOc1cc(NC(=O)C2COc3ccccc3C2)ccc1-c1cn[nH]c1 (stereo not drawn)	-2	-3	.
C=CCN1CCN(c2c(Cl)cccc2NC(=O)c2cccc(C)n2)CC1	7	3	.
CN(C)c1cccc(Nc2nc(NCCOc3ccccc3)c3[nH]cnc3n2)c1	18	34	.
CCN(CC)c1nc(NCCN(C(C)C)C(C)C)nc(Nc2ccnn2C)n1	-16	-3	.
COc1cc(C(=O)OCn2c(=O)oc3ccccc32)cc(OC)c1OC	.	-4	.
CNC(=O)c1ccccc1Nc1cc(Nc2ccc3[nH]cc(C4=CCNCC4)c3c2)ncc1C(F)(F)F	28	-38	.
Cc1cnc(-c2csc3ccccc23)nc1Nc1ccc(N2CCOCC2)cc1	42*	-11	>20
CC(=O)Nc1ccc(Nc2nc(-c3c(C)nn(C)c3C)nc3c2ncn3-c2ccccc2)cc1	0	-15	.
O=C(Cc1cn(-c2ccc(N3CCN(Cc4ccc5c(c4)OCO5)CC3)nn2)c2ccccc12)Nc1ccc(N2CCOCC2)cc1	39*	21	>20
c1ccc(Oc2ccc(Nc3nc(N4CCc5ccccc5C4)nc4c3ncn4-c3ccccc3)cc2)cc1	46*	11	>20
COc1ccc(CC(=O)Nc2ncc3ccc(-c4cn[nH]c4)cc3c2C#N)cc1	-39	5	.
COc1cc(C=NNC(=O)c2ccncc2)ccc1O	.	13	.

From PubChem
